Compound activity as filed in PubChem BioAssay.
Rows were chosen to be rich in hits. Some 9.3% of all compounds tested hit in one or more screens of this group.
FLuc counter: counter-screen for miR-21 project: firefly luciferase inhibitors or activators | P08659 | purified FLuc, Km substrates, luminescence inhibition | Potency, µM (titrated, usually from 57.5 µM), usual class: inhibitors | actives 6.9% (n = 360,000); further: nearly all actives have a fitted effect of over 55% in size
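Biochemical qHTS of compounds, final roughly 60 µM downward over six points, against 10 nM purified firefly luciferase using Km concentrations of substrates (10 uM D-luciferin, 10 uM ATP) in Tris acetate pH 7.5 buffer; luminescence output.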
NPC1 promoter act: activators of NPC1 promoter; Huh7 NPC1 promoter luciferase reporter, 24 h; Potency, µM (highest dose often 9.22 µM), most hits filed as activators; actives 2.4% (n = 320,000); AID 485313; further: nearly all actives have a fitted effect of over 60% in size
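In 1536-well qHTS, Huh7 cells harboring an NPC1 promoter–luciferase construct received compound for 24 h; activation was quantified by luminescence following luciferase reagent addition.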
Rab9 promoter act: activators of Rab9 promoter | Potency, µM (titrated, usually from 9.22 µM), usual class: activators | Huh7 Rab9 promoter-luciferase reporter, luminescence, 24 h | AID 485297 | actives 2.8% (n = 320,000); further: nearly all actives have a fitted effect of over 60% in size
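Measured in stably transfected Huh7 cells bearing a Rab9 promoter–luciferase construct: 24 h compound treatment at 37 °C, followed by luminescence detection.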
ELG1 genotox: induces genotoxicity in HEK293T cells with luciferase-tagged ELG1; HEK293T ELG1-luciferase reporter, luminescence, 16 h; Potency, µM (titrated, usually from 46 µM), actives largely listed as activators; actives 1.3% (n = 330,000); further: nearly all actives have a fitted effect of over 60% in size
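HEK293T cells expressing luciferase-tagged ELG1 were treated with compound or DMSO for 16 hr at 37°C. Luciferase activity was then read after 30 min with ONE-Glo at room temperature; rising signal flags genetic stress.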
SMN2 splice up: enhancers of SMN2 splice variant expression; HEK293 SMN2-luciferase splicing reporter, luminescence, 30-36 h; Potency, µM (titrated, usually from 46.1 µM), actives largely listed as activators; actives 2.8% (n = 210,000); further: nearly all actives have a fitted effect of over 55% in size
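HEK293 cells carry an SMN2 minigene-luciferase reporter in which exon 7 inclusion puts luciferase in frame. Cells were seeded at 2000 cells/well, attached for 10-12 hours, then exposed to compounds for 30-36 hours at 37C before ONE-Glo luminescence.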
ELG1 DNA repair: ELG1-dependent DNA repair inhibition. HEK293T ELG1-luciferase reporter, luminescence, 16 h; DNA damage induced by 5-fluorouridine. Potency, µM (titrated, usually from 46.1 µM), most hits filed as inhibitors. actives 2.3% (n = 330,000); further: nearly all actives have a fitted effect of over 55% in size
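Overnight (16 hr) co-exposure of 2,000 cells/well to 5-fluorouridine and compound at 37 °C preceded detection. Luciferase was quantified via ONE-Glo luminescence; loss of signal denotes inhibition.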
ELG1 FLuc counter: luciferase inhibition in cell-free luciferin readout for ELG1 hits. shares compounds with ELG1 DNA repair. cell-free firefly luciferase luminescence counter-screen, ViewLux. Potency, µM (top dose mostly 46.1 µM), most hits filed as inhibitors. actives 3% (n = 350)
ELG1-Luc inh: confirmation of human ELG1-dependent DNA repair inhibitors; shares compounds with ELG1 DNA repair; HEK293T ELG1-luciferase levels, luminescence; cells co-treated with 5-fluorouridine; Potency, µM (doses to about 46.1 µM), most hits filed as inhibitors; actives 68% (n = 670); AID 624248; further: nearly all actives have a fitted effect of over 55% in size
Target sequence (Q96QE3 whole entry, looked up): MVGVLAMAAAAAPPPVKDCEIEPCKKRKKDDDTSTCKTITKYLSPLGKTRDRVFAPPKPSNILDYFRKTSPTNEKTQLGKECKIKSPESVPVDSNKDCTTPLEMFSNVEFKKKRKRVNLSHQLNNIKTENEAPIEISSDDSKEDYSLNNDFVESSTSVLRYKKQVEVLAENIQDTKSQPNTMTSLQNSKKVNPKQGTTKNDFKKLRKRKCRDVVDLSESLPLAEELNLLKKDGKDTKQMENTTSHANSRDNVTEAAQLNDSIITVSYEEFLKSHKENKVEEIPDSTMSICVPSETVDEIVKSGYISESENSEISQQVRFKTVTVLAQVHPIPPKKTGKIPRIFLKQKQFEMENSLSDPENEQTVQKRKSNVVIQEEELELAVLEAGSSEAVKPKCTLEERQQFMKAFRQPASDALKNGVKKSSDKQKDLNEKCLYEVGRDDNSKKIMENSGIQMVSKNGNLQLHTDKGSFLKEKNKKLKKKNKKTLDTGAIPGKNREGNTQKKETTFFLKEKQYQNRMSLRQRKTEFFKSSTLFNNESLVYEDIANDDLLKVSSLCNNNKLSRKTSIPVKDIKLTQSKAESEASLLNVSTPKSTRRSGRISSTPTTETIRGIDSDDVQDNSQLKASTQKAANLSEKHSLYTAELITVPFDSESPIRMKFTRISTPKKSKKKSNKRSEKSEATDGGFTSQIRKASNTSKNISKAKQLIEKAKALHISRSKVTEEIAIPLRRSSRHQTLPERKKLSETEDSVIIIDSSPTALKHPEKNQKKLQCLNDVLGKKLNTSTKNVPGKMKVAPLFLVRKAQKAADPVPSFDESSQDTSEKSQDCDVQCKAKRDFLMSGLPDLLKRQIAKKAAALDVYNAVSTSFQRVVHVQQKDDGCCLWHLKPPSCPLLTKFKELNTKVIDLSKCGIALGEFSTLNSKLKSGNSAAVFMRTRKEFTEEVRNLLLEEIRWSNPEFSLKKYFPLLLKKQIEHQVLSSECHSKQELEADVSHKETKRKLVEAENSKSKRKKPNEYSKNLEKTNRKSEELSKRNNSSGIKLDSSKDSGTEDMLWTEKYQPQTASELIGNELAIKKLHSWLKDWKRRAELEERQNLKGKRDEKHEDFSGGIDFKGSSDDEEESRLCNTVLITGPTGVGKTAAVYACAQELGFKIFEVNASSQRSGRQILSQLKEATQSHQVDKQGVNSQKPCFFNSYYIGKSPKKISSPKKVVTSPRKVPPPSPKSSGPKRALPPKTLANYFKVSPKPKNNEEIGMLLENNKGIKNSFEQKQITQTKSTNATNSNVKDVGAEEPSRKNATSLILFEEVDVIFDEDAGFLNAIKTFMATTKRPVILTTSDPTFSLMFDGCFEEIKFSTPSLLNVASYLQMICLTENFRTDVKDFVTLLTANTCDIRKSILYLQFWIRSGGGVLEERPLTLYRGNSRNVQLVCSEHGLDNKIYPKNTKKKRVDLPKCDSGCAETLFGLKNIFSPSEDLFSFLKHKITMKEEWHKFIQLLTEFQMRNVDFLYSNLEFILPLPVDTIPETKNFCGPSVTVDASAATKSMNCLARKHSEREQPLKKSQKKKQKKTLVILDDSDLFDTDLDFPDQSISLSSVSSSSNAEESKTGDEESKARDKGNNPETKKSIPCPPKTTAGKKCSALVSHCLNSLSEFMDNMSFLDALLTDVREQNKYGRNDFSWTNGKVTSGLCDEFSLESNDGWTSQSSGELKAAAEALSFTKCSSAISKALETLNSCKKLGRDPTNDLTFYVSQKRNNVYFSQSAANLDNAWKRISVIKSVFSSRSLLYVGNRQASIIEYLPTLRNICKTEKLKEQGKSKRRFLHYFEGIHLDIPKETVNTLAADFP
ELG1 MMS Luc: inhibits ELG1-dependent repair under MMS stimulation in HEK293T cells. shares compounds with ELG1 DNA repair. HEK293T luciferase-tagged ELG1 level, MMS stimulated. Potency, µM (series often up to 46.1 µM), actives largely listed as inhibitors. actives 53% (n = 670). AID 624249; further: nearly all actives have a fitted effect of over 60% in size
ELG1 5-FU: confirmation of ELG1 repair inhibitors: viability with 5FU; shares compounds with ELG1 DNA repair; cell viability with 5-FU, ELG1-dependent repair; Potency, µM (doses to about 46.1 µM), actives largely listed as cytotoxic; 670 tested, under 10 active;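 further: ELG1-luc HEK293T cells cotreated with 5-fluorouridine at 10 µM final; viability measured 16 h after compound addition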
ELG1 MMS viab: confirmation of ELG1 repair inhibitors: viability with MMS; shares compounds with ELG1 DNA repair; Cell viability with MMS, ELG1-dependent DNA repair; Potency, µM (titrated, usually from 46.1 µM), hits mostly cytotoxic; actives 33% (n = 670); AID 624251;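 further: ELG1-luc HEK293T cells co-treated with 10 µM MMS; viability read 16 h after compound addition; nearly all actives have a fitted effect of over 60% in size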
ELG1 unstim viab: unstimulated viability counter-screen for ELG1 repair hits; shares compounds with ELG1 DNA repair; cell viability counter-screen, unstimulated, luminescence; Potency, µM (highest dose often 45.9 µM), most hits filed as cytotoxic; actives 8% (n = 900); AID 624252;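 further: compound exposure lasted 16 hours before reading; nearly all actives have a fitted effect of over 55% in size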
FLuc biochem: counter-screen for ELG1 repair inhibitors: firefly luciferase inhibition. shares compounds with ELG1 DNA repair. purified firefly luciferase, luminescence counter-screen. Potency, µM (titrated, usually from 57.5 µM), usual class: inhibitors. actives 10% (n = 350)
A number is an active result; 0 = inactive; ? = inconclusive; - = no result given; [ ] = dose if it differs, or a comment. The call rests on the fitted dose curve; in most records, active means well fitted curve in the direction sought with a large enough effect; inconclusive means small, poorly fitted or top-dose-only effect, or another doubt; inactive means no such curve, though single readings can be large; an effect the other way counts as inactive or inconclusive.

SMILES	FLuc counter	NPC1 promoter act	Rab9 promoter act	ELG1 genotox	SMN2 splice up	ELG1 DNA repair	ELG1 FLuc counter	ELG1-Luc inh	ELG1 MMS Luc	ELG1 5-FU	ELG1 MMS viab	ELG1 unstim viab	FLuc biochem
COC1C(O)C(C)O[C@@H](OC2CC[C@@]3(C)C4CC[C@]5(C)C(C6=CC(=O)OC6)CC[C@@]5(O)C4CC[C@@H]3C2)C1O (stereo not given in full)	-	-	-	-	0	-	?	0.1µM	0.063µM	?	0.14µM	0.05µM	0
[O-]/[N+](=C/c1cccnc1)c1ccc(Br)cc1	0[2.3 µM]	5.62µM	2.82µM	?	12.6µM	?	-	-	-	-	-	-	-
CCCCC(=O)N/N=C/c1c(O)n(Cc2ccco2)c(=O)[nH]c1=O	0	0	0	0	0	0	-	-	-	-	-	-	-
O=C(N/N=C/c1c(O)n(Cc2ccco2)c(=O)[nH]c1=O)c1ccccc1O	15.1µM	0	0	0	-	0	-	-	-	-	-	-	-
O=C1/C(=C/c2ccccc2)C[C@@]2(O)[C@H]3Cc4ccc(O)c5c4[C@@]2(CCN3CC2CC2)C1O5 (stereo not given in full)	-	-	-	0	-	18µM	-	-	-	-	-	-	-
O=c1[nH]c(=O)n(CC2CCCO2)c(O)c1/C=C1\C=Nc2ccccc21 (stereo not given)	17µM	0	0	0	0	?	-	-	-	-	-	-	-
C[C@@H]1O[C@H](O[C@H]2C[C@@H](O)[C@@]3(CO)[C@H]4[C@@H](O)C[C@]5(C)[C@@H](C6=CC(=O)OC6)CC[C@]5(O)[C@H]4CC[C@]3(O)C2)[C@@H](O)[C@H](O)[C@@H]1O	-	-	-	-	0	-	?	0.24µM	0.15µM	?	0.38µM	0.095µM	0
O=C(N/N=C/c1c(O)n(C2CCCCC2)c(=S)[nH]c1=O)c1ccccc1	0	0	0	?	-	?	-	-	-	-	-	-	-
COC1C(O)C(C)O[C@H](OC2CC[C@@]3(C=O)C4CC[C@]5(C)C(C6=CC(=O)OC6)CC[C@@]5(O)C4CC[C@@H]3C2)C1O (stereo not given in full)	-	-	-	-	0	-	?	0.18µM	0.071µM	0.25µM	0.16µM	0.044µM	?
CC(=O)Nc1ccc(NC(=O)Oc2ccccc2)cc1	?	0	0	0	0	?	-	-	-	-	-	-	-
CC(=O)Nc1nnc(SCC(=O)NCCOc2ccccc2)s1	0[2.3 µM]	0	?	0	0	0	-	-	-	-	-	-	-
